The results in this text go back to PubChem BioAssay AID2284386 (EPA ToxCast).

The target of this assay is Peroxisome proliferator-activated receptor gamma (Homo sapiens) (UniProt P37231). Kind of assay: ERF_FR_NR_COA_hPPARG: Eurofins (ERF) Nuclear Receptor (NR) Functional Coactivator Assay for human Peroxisome Proliferator-activated Receptor gamma (PPARg) Agonism, conducted at France lab site. The protocol:
ERF_FR_NR_COA_hPPARG is a biochemical, single-readout assay that uses extracted gene-proteins in a cell-free assay. Measurements were taken 2 hours after chemical dosing in a 384-well plate. See PPARgamma Human NHR Functional Agonist Coactivator Assay, Cerep.ERF_FR_NR_COA_hPPARG is an assay component calculated from the ERF_FR_NR_COA_hPPARG assay. It is designed to measure FRET using a type of binding reporter as detected by fluorescence intensity of Rosiglitazone with fluorimetry technology.Data from the assay component ERF_FR_NR_COA_hPPARG was analyzed at the assay endpoint, ERF_FR_NR_COA_hPPARG, in the positive analysis fitting direction relative to DMSO as the negative control and baseline of activity. Using a type of binding reporter, gain-of-signal activity can be used to understand changes in binding as they relate to gene PPARG. […]
Test compound and/or vehicle is incubated with the 2 nM receptors and coactivator peptide for 180 minutes at room temperature. Determination of the amount of complex formed is read spectrofluorimetrically (excitation: 337 nm, emission: 520/490 nm). Test compound-induced increase fluorescence by 50 percent or more (>/=50%) relative to 1 uM GW1929 response indicates possible PPARgamma receptor agonist activity. […]

The source made the active and inactive calls. The calls were made as follows: active = hit-call score of the fitted dose curve at least 0.9, where 1 is the maximum; inactive = score below 0.9.

Chain of Peroxisome proliferator-activated receptor gamma (Homo sapiens) (P37231 whole entry, looked up): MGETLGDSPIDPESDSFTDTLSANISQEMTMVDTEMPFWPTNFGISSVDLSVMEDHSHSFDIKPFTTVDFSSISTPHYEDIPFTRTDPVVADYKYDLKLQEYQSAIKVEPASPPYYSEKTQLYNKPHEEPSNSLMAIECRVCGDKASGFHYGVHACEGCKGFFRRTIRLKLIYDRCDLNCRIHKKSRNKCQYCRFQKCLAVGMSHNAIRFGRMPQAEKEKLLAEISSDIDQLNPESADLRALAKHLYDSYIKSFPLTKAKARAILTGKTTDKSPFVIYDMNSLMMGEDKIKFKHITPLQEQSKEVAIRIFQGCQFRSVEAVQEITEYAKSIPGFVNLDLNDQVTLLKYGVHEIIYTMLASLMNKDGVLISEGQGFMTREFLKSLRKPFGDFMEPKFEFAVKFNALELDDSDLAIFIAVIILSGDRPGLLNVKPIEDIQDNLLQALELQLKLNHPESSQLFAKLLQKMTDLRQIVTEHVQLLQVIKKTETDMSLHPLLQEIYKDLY

`O=S(=O)(O)C(F)(F)C(F)(F)C(F)(F)C(F)(F)C(F)(F)C(F)(F)C(F)(F)C(F)(F)F`: the result was inactive.
